Test results reported in PubChem BioAssay AID1835 (Johns Hopkins Ion Channel Center, 2009).
About 750 (31%) of roughly 2,400 compounds were called active. The list shows a part of the results. Unmarked numbers belong to inactive results.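 How the source made its calls: active means median signal gain over dofetilide-blocked control wells reaching their mean plus 3 SD, so readout 1 at least 0; inactive means the rest.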

Biological target: Voltage-gated inwardly rectifying potassium channel KCNH2 (Homo sapiens) (UniProt Q12809)
Sequence (Q12809 whole entry, looked up): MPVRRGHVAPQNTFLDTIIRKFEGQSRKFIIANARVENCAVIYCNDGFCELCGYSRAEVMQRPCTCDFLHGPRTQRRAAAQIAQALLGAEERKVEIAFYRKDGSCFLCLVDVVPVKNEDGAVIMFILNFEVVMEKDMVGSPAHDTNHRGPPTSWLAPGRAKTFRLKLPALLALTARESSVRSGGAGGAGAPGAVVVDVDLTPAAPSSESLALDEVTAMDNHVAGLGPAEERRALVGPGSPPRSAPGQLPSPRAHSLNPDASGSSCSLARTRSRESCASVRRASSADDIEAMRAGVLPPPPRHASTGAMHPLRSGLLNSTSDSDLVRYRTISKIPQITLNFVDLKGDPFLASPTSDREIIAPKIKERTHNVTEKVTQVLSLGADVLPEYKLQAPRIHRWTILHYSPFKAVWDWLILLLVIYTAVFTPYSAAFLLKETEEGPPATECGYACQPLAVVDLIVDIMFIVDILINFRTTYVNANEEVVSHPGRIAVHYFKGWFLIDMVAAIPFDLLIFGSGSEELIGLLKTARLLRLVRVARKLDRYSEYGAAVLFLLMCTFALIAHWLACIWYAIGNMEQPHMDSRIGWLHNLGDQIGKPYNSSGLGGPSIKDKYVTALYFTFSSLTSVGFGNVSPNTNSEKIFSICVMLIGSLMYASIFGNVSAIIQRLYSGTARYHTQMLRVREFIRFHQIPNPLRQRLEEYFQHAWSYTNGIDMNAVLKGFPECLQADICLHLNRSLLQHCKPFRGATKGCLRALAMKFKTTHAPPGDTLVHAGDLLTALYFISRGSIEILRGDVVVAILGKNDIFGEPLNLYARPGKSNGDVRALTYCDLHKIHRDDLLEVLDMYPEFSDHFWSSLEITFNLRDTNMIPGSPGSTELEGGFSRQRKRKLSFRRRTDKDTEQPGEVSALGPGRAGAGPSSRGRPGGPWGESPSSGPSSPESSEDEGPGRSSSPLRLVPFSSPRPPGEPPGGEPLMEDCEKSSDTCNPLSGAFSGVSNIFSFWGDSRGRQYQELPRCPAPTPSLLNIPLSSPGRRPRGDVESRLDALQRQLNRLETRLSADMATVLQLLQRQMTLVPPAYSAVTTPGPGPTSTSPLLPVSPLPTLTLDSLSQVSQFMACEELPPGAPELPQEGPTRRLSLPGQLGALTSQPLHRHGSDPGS
Assay: hERG protection against dofetilide inhibition, confirmation, cell-based, thallium flux, duplicate retest, dofetilide IC70 (AID 1835)
Conditions: hERG cell line, FluxOR thallium flux, dofetilide-blocked; at 10 µM; stronger effect = higher value

Compound	activity increase over dofetilide control, less the hit threshold
CCOC(=O)c1c(C)[nH]c(=S)c(C#N)c1-c1ccc(Cl)cc1	-5%
Cc1ccc(N/C=C/C(=O)c2cccs2)cc1	-15%
O=C(Nc1cccn(Cc2c(Cl)cccc2Cl)c1=O)c1ccccc1Cl	-21%
CCOCCCNC(=O)C(NC(=O)Cc1cccs1)c1ccc(C)cc1 (stereo not drawn)	-21%
C=CCNC(=S)N/N=C(\C)c1ccc(OC)cc1	-4%
CCC1CCCCN1C(=S)NC(=O)c1ccc([N+](=O)[O-])cc1 (stereo not drawn)	28% (active)
O=c1[nH]c2ccc(S(=O)(=O)NCc3ccccc3)cc2[nH]1	-5%
CCOC(=O)C1CCCN(C(=S)NC(=O)/C=C/c2ccc(F)cc2)C1 (stereo not drawn)	-6%
CCOC(=O)N/N=C/C=C/c1ccccc1[N+](=O)[O-]	4% (active)
O=C(Nc1ccccc1C(=O)O)c1cccc(NC(=O)c2ccccc2Br)c1	-5%
O=c1c2ccc(Cl)cc2nc(-c2ccc([N+](=O)[O-])cc2)n1O	16% (active)
CCOC(=O)Cc1csc(NC(=S)NC(=O)c2ccc(Cl)cc2)n1	11% (active)
O=C(O)/C=C/c1cn(-c2ccccc2)nc1-c1ccc(-c2ccc([N+](=O)[O-])cc2)o1	27% (active)
c1ccc2oc(-c3ccn[nH]3)cc2c1	-10%
Cc1nonc1CN(C)C(=O)c1ccc(OC2CCN(Cc3ccccn3)CC2)cc1	3% (active)
COc1ccc(CN2CCn3ncc(C(=O)Nc4ccccc4)c3C2=O)cc1	-16%
CC(C)Nc1nc(SCC(N)=O)nc(N2CCOCC2)n1	-12%
O=C(CN1CCN(Cc2ccccc2)CC1)NCc1ccccc1Cl	-1%
N=C1S/C(=C\c2ccc(-c3cccc(Cl)c3)o2)C(=O)N1c1nccs1	50% (active)
Clc1ccc(Nc2ccc(Cl)nn2)cc1	-6%
CCC(c1nnc(SCC(=O)NCCc2ccc(Cl)cc2Cl)o1)N(C)C (stereo not drawn)	-16%
Cc1ccc(CN2CCN(/N=C/c3ccc(O)c(O)c3)CC2)cc1	7% (active)
O=C(NC(=S)N1CCCCCC1)c1ccc(Cl)cc1Cl	11% (active)

Compound	activity increase over dofetilide control, less the hit threshold
Cc1ccc(NC(=O)C2C3CCC(O3)C2C(=O)O)cc1C (stereo not drawn)	-1%
CCN(CC)CCOC(=O)C(c1ccccc1)c1ccccc1	-6%
O=C(c1ccc2c(c1)N(Cc1ccccc1F)C(=O)c1ccccc1S2(=O)=O)N1CCCC1	-10%
Fc1cccc2sc(Nc3nnc(-c4ccccc4)o3)nc12	59% (active)
Cc1ccccc1NC(=S)NC(=O)c1cc(-c2ccccc2)nc2ccccc12	27% (active)
O=C(O)/C=C/C(=O)Nc1ccc(OC(F)(F)F)cc1	-3%
COc1ccc(NC(=O)C(=O)NNC(=O)c2cccs2)c(OC)c1	28% (active)
Cc1csc(NC(=O)c2cc3c(s2)CCCC3)n1	-5%
CC1CCCC(NC(=S)NC(=O)c2cncc(Br)c2)C1C (stereo not drawn)	-10%
Cc1ccc2cc(CCNC(=O)C(=O)c3c(C)[nH]c4ccccc34)c(=O)[nH]c2c1	-20%
CC(C)(C)OC(=O)C(Cl)(C(=O)OC(C)(C)C)c1ccc2nnnn2n1	-27%
COC(=O)c1ccc(NC(=O)COC(=O)C2CC(=O)N(Cc3ccccc3)C2)cc1 (stereo not drawn)	-29%
COc1cccc(C=NCC(C)N=Cc2cccc(OC)c2O)c1O (stereo not drawn)	7% (active)
Cc1cc(C)c(S(=O)(=O)NCc2ccccn2)c(C)c1	-6%
COc1ccc(S(=O)(=O)Nc2cccc(-n3cnnn3)c2)cc1	-20%
COc1ccc(C(=O)CC(=O)C(=O)Nc2ccc(C)cc2Cl)cc1	35% (active)
COc1ccc(CCNC(=O)C(=O)Nc2ccc3c(c2)OCO3)cc1OC	-22%
Cc1ccc(-c2cc(-c3n[nH]c(=S)o3)c3ccccc3n2)cc1	37% (active)
S=c1nc(COc2ccccc2)[nH]c2ccccc12	100% (active)
COc1cc(OC)cc(-c2nc3ccccc3c(=O)n2OC(=O)c2ccc(Br)cc2)c1	-26%
Cc1ccsc1CN(C(=O)c1ccc([N+](=O)[O-])cc1)C1CCS(=O)(=O)C1 (stereo not drawn)	-5%
CC(C)[C@H](NC(=O)OC(C)(C)C)C(=O)NCC1CCC(C(=O)N[C@@H](Cc2ccccc2)C(=O)O)CC1 (stereo partly drawn)	-5%
Cc1ccc(C(C)C)cc1OCCn1cncn1	-24%

Compound	activity increase over dofetilide control, less the hit threshold
S=c1[nH]c2ccccc2c2ccccc12	-3%
C#CCN1C(=O)S/C(=C\c2ccc(-c3ccc(C(=O)O)cc3C)o2)C1=O	1% (active)
CCc1ccc(C(C)NC(=O)c2ccc(F)cc2)cc1 (stereo not drawn)	4% (active)
O=C1CN(S(=O)(=O)c2ccccc2)CC(=O)N1CCc1ccccc1	-6%
Nn1c(SCC(=O)Nc2ccc(OC(F)F)cc2)nnc1-c1ccco1	-12%
CCSC(=S)c1c(C)[nH]n(-c2ccccc2)c1=O	-19%
COCC(=O)Nc1cc(C)cn(Cc2c(F)cccc2Cl)c1=O	-5%
Nn1c(SCC(=O)Nc2ccccc2F)nnc1C1CCCCC1	-10%
CS(=O)(=O)Nc1cccc(-c2cn3ccccc3n2)c1	-13%
COc1ccc(/C=C/C(=O)NC(=S)NNC(=O)c2cccs2)cc1	-24%
Cc1cc(-c2nnc(SCC(=O)Nc3ccc(C(F)(F)F)cc3)n2C)no1	-23%
Cc1ccc(NS(=O)(=O)c2cn(C)c(=O)n(C)c2=O)c(C)c1	0% (active)
CCOC(=O)N1CCN(C(=O)CN(c2ccc(OCC)cc2)S(C)(=O)=O)CC1	-19%
O=c1cc(-c2ccccc2)cc(-c2ccccc2)n1O	22% (active)
Cc1snnc1C(=O)NC(=S)Nc1ccccc1	30% (active)
Nc1ccc(Cl)c(NC(=O)c2cccs2)c1	-11%
Cn1c(=O)c(-c2cc(=O)[nH][nH]2)c(O)c2ccccc21	2% (active)
COc1cc2c(cc1OC)C(C)N(C(=S)NC(=O)c1ccccc1)CC2 (stereo not drawn)	-18%
C=CCN(c1ccccc1)S(=O)(=O)c1cccc(C(=O)Nc2nnc(SCC)s2)c1	-4%
Cc1cc(O)c(/C=N/OCc2ccc(Cl)cc2Cl)c(=O)o1	-4%
COc1ccccc1NC(=O)C(=O)NNC(=O)c1ccco1	35% (active)
O=C1NC(=S)SC1=C1CCCCCC1	53% (active)
